# According to the supplement of paper PMC6555819:
# Legend:
# Experiment in all cases: PBM binding z-score (relative to random genomic background probes); higher = stronger binding; sequences stand for … in GC…GCGATTGACAGCGTAGAATGAAGG
# [1] = test system: RARb homodimer (NR concentration 270 nM)
# Method in brief: (§1)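 For binding z-scores, the reference was random background probes on custom Agilent 4×180K protein-binding microarrays. These arrays were incubated 1 h with ligand-free nuclear receptor dimers in PBS pH 7.4, 2% milk, 0.02% Triton X-100, 1 mM DTT, 0.2 mg/mL BSA and 0.4 mg/ml salmon testes DNA. Fluorescence was scanned after antibody detection of each partner (one per run) and regression-normalized.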
# [2] = test system: RARg:RXRa (NR concentration 270 nM, RXRa partner concentration 90 nM)
# Method in brief: as §1
# [3] = test system: RARg homodimer (NR concentration 270 nM)
# Method in brief: as §1
# [4] = test system: RXRa DBDmut IVT, anti-RXR (DBD mutation: RXRa K156A/R161A, NR concentration 90 nM)
# Method in brief: as §1
# [5] = test system: RXRa homodimer (NR concentration 180 nM)
# Method in brief: as §1
# [6] = test system: THRa:RXRa (NR concentration 90 nM, RXRa partner concentration 90 nM)
# Method in brief: as §1
# [7] = test system: THRa homodimer (NR concentration 90 nM)
# Method in brief: as §1
# [8] = test system: VDR homodimer (NR concentration 270 nM)
# Method in brief: as §1
Sequence,PBM binding z-score [1],PBM binding z-score [2],PBM binding z-score [3],PBM binding z-score [4],PBM binding z-score [5],PBM binding z-score [6],PBM binding z-score [7],PBM binding z-score [8]
TAGCCTAGGTCATGGGCCAGTCTACCACGCGAAC,2.8,4.32,4.43,-0.0274,3.69,2.93,1.09,0.0195
ATTACAGGGTCATCGTAGGCCAGAGTACGCACAG,3.91,5.86,5.41,3.6,6.79,4.86,1.78,3.83
TTACCAAGGTGAAGGTCATTGATCCCTCTGTAGA,3.83,3.84,3.53,1.15,4.16,3.41,1.74,2.17
TCTAGTTGGTCAAAGTTCACACACTCGAAATGCG,4.37,4.88,4.04,2.68,4.73,2.62,1.04,4.58
CCGACTGGGGCACAGGTTACCATACTCAGTACGA,1.07,1.02,0.906,-0.122,0.761,0.272,-0.26,-0.0992
ATCGAAAGGTCGAGGGGAGTATAGAGAAAGGGAA,2.84,4.18,4.21,1.4,3.94,2.05,0.272,0.958
GCTCGGACGACAAGGTCAGAGCTTTGTCCGTAGA,2.73,2.72,3.07,0.365,2.23,2.54,0.94,0.617
CTACCAAGGTGAACAAGGTCGTTTATTACTATTC,2.34,1.72,1.55,2.29,1.77,3.26,2.33,3
TCTAGTTGTTCACGGAGGTCACACACGACGGGTA,4.05,3.97,3.7,1.18,4.36,3.39,2.47,3.06
CCTACTGGGCCATCAGGTCATTGGTATCAACGTT,2.99,1.93,1.66,0.149,0.958,3.33,3.05,1.64
TCTTGTAGATCAAAGGTTAAGGAAGCCGAAGCCT,1.55,1.85,0.852,0.63,3.15,1.39,-0.169,-0.0198
CTCGAAAGGTCGGTTGAGGTGAGTACACGGATAA,2.53,2.89,2.79,0.908,2.34,5.21,1.47,1.71
TCTCTGAGGACACGAAGGTCAGAGCTTTCCAGAG,3.87,3.32,3.9,1.21,1.92,4.11,4.02,1.71
ATATGTAGGTTATCGGCTCATTCAGTTTGCGCAT,0.158,0.446,0.752,0.79,0.927,0.266,0.293,0.816
GCTTACGGGTCAAAGGTTATAGAATGAATAGAAT,3.44,6.87,5.16,2.45,9.56,3.89,0.468,1.96
CGAAATAGGTCATCCAGGACAGTGAATACATTGA,3.71,5.08,4.84,2.26,4.96,3.96,1.19,1.92
CTCGAAAGGTCGGTGGAGGTGAGTATACGGATAA,2.57,2.73,2.83,0.607,2.32,4.27,0.235,0.546
TCTCGGAGGACACGAAAGGTCAGAGCACGACATC,4.5,5.01,5.15,1.04,4.09,3.67,1.29,1.49
TCAGACAGCTGAAGGTAACTCAGGTACGCAGTCG,-0.661,-0.115,-0.24,0.764,0.413,1.05,-0.685,-0.186
CGAACTAGGTCATCCAGGACTGTGAATACATTGA,2.93,4.02,4.47,2.26,2.62,2.95,1.17,1.39
CCTACTGGGGCAAAAAGGTCATTGATGCCGATAA,4.23,4.99,4.5,0.866,4.63,2.9,0.176,3.13
CCGTACGGGTCACTCCAGGTTATAGCATCGGAGT,3.26,4.74,4.74,1.62,5.04,5.05,0.303,1.37
CCTAGTTGGGCAAGGTCACACACGCTATAGGTAC,3.9,4.2,3.87,1.51,4.41,3.79,3.23,2.77
CGAACTAGGTCATCCACGACAGTGAATACATTGA,2.85,3.96,4.77,2.28,2.9,2.79,1.22,1.44
GCGACTGGGGCATCAGCAGGTTACCATAACTTAA,0.856,0.955,0.455,-0.108,0.462,1.09,-0.0496,-0.398
GGAACGCGGGCAAAGTTGATAGCATCTGTCGACG,-0.251,0.143,0.259,0.0126,0.126,-0.6,-1.04,-0.471
CCTAGCAGGCTAATCTGGGTCACTCAAGGCTTGA,1.8,0.393,0.769,0.246,0.687,3.19,0.623,0.114
AGAATGAGGTTACCAAAGACCAGGGAAACGCTTG,0.685,2.01,1.51,1.02,2.79,2.87,0.659,0.4
